# Experimental data as given in PubChem BioAssay AID1117361 (Southern Research Institute, 2015).
# In all, about 3,600 compounds went through this assay and about 900 (25%) were called active. How the calls were made is not given here. The list is a sample of the results. Measured potencies and affinities stand elsewhere.
# Molecular target: Protein Tat (Human immunodeficiency virus type 1 group M subtype B (isolate HXB2)) (UniProt P04608)
# Assay: inhibitors of Tat binding to TAR RNA, dose response, counter-screen for Vif-APOBEC3G degradation inhibitor project, biochemical, fluorescence polarization, FAM-labeled TAR RNA (AID 1117361)
# Details: outcome: dose series up to 100 µM unless noted; series mostly up to 100 µM
row,SMILES,outcome
1,CCOC(=O)CSc1nnc(-c2ccco2)n1C,inactive
2,CSc1ncccc1C(=O)OCC(=O)N1CCOCC1,inactive
3,CCN(CC)c1ccc(N=Cc2ccc(N(CC)CC)cc2O)cc1,inactive
4,CCOC(=O)C1C(=O)CC(C)(O)C(C(=O)OCC)C1c1cc(Br)ccc1OC (stereo unspecified),inactive
5,COc1cccc(-c2nn3c(-c4ccccn4)nnc3s2)c1,inactive
6,O=C(CSc1nnc(-c2cccnc2)n1Cc1ccco1)c1ccc(Br)cc1,inactive
7,N#Cc1ccc(CSc2nnc(Cc3cccs3)n2Cc2ccco2)cc1,inactive
8,O=C(CCCCn1c(=O)[nH]c2ccsc2c1=O)NCc1cccnc1,inactive
9,COC(=O)c1cc(=O)nc2sc(-c3ccc(F)cc3)nn12,inactive
10,COc1c(OC(C)=O)ccc(/C=C/c2ccc3ccccc3n2)c1[N+](=O)[O-],inactive
11,COC1=C(OC)C(=O)C(Sc2ccc3ccccc3c2)=CC1=O,inactive
12,CCNC(=O)NC(=O)COC(=O)CNC(=O)COc1ccccc1,inactive
13,CCOC(=O)CNc1nc(-c2ccncc2)nc2ccccc12,inactive
14,Cc1ccc(NC(=O)C(=O)c2c(-c3ccccc3)cc3ccccn23)cc1S(=O)(=O)N1CCOCC1,inactive
15,O=C(C1CC(c2ccccc2O)=NO1)N1CCCCC1 (stereo unspecified),inactive
16,Cc1ccc(NC2=NCCCCC2)cc1C,inactive
17,Oc1ccc(/C=N/N2CCCCC2)c(O)c1,inactive
18,Cc1ccc(C(C[N+](=O)[O-])Sc2ccc(N)cc2)cc1 (stereo unspecified),inactive
19,CCCCc1ccc(NC(=O)CC(C)(C)C)cc1,inactive
20,COC(=O)c1sccc1NC(=O)CC1C(=O)NCCN1C(=O)Nc1ccccc1 (stereo unspecified),inactive
21,COc1ccc(C2SCC(C(=O)NCc3ccc(F)cc3)N2C(C)=O)cc1 (stereo unspecified),inactive
22,O=C(NNC(=O)c1cccnc1)Nc1ccc([N+](=O)[O-])cc1,inactive
23,CC(C)Cc1cc(C(=O)Nc2cccc(O)c2)no1,inactive
24,Cc1ccc(S(=O)(=O)C2(C(=O)Nc3cccc(F)c3)CC2)cc1,inactive

row,SMILES,outcome
1,O=C(Nc1ccc(F)c(Cl)c1)c1cccnc1,inactive
2,CN1CCN(C(CNC(=O)c2ccc(Br)o2)c2ccc(F)cc2)CC1 (stereo unspecified),inactive
3,CCOc1ccc(C2c3c(oc4ccccc4c3=O)C(=O)N2CCCN2CCOCC2)cc1 (stereo unspecified),inactive
4,COc1ccc(C(C(C(=O)c2cccs2)N2CCOCC2)N2CCOCC2)cc1OC (stereo unspecified),inactive
5,CN(C(=O)c1ccc(OC2CCN(S(=O)(=O)N(C)C)CC2)cc1)C1CCCCC1,inactive
6,O=C(Nc1ccccc1)NC1CCN(CCCN2C(=O)c3ccccc3C2=O)CC1,inactive
7,Cc1ccc(NC(=O)Nc2ccc3c(c2)nc(C)n3C)cc1,inactive
8,COc1ccc(NC(=O)Cc2ccc(Cl)cc2)cc1NC(=O)c1ccco1,inactive
9,Cc1cccc2nc(C(=O)Nc3cccc(C(=O)NC4CC4)c3)cn12,inactive
10,COc1ccc(N2CCN(CCNC(=O)Nc3ccc(Cl)cc3)CC2)cc1,inactive
11,CC(=O)c1cccc(NC(=O)NCCS(C)=O)c1 (stereo unspecified),inactive
12,Cc1cc2nc(C)n(CCCNC(=O)Nc3ccc(F)cc3)c2cc1C,inactive
13,Cc1ccc(NCc2nnc(SCC(=O)N(Cc3ccccc3)C(C)(C)C)o2)c(C)c1,inactive
14,CNC(=O)C(=O)N/N=C/c1cccnc1,inactive
15,O=C(CN(C(=O)c1cc2c(s1)CCC2)C1CCCC1)NCc1cccs1,inactive
16,CCCc1nc2ccccc2c(=O)n1NC(=O)c1c(O)c2cccc3c2n(c1=O)CCC3,inactive
17,COC(=O)Cc1cc(=O)[nH]c(/N=C(\N)Nc2ccc(C)cc2)n1,inactive
18,O=C(N/N=C\c1ccc(Cl)cc1)C1=NOC2COC3(CCN(c4ccc([N+](=O)[O-])cc4)CC3)OCC12 (stereo unspecified),inactive
19,CCC(C)N1CC23C=CC(O2)C(C(=O)OC)C3C1=O (stereo unspecified),inactive
20,COCC(=O)Nc1sc2c(c1C(=O)OC)C(C(=O)OC)CC2 (stereo unspecified),inactive
21,CCOC(=O)C1=C(Cc2ccc(Cl)cc2)C(=O)c2ccccc2C1=O,inactive
22,CCOC(=O)c1c2c(n(Cc3ccccc3)c1C)C(=O)C(=O)c1ccccc1-2,inactive
23,O=C(Nc1ccccc1N1CCCCC1)c1ccccc1F,inactive
24,COc1c(F)c(F)c(C(=O)Nc2ccccc2N2CCN(C(C)=O)CC2)c(F)c1F,inactive

row,SMILES,outcome
1,COc1ccc(S(=O)(=O)N(C(C)=O)c2ccc3oc(=O)sc3c2)cc1,inactive
2,O=C1C(Cl)=C(Oc2ccccc2)C(=O)c2ccccc21,inactive
3,CC(OC(=O)c1cccc(O)c1)C(=O)N(C)Cc1ccccc1 (stereo unspecified),inactive
4,CC(=O)Nc1ccc(NC(=O)c2sc3nc4c(c(-c5ccc(C)cc5)c3c2N)CCC4)cc1,inactive
5,CSc1ncccc1C(=O)NCc1nnc2ccccn12,inactive
6,O=C(Cn1c(NCCO)nc2ccccc21)NCC(F)(F)F,inactive
7,O=C(CSc1nnc(CN2CCCCC2)n1-c1ccccc1)c1ccc2c(c1)OCO2,inactive
8,CC(NC(=O)c1ccco1)C(=O)N1CCc2ccccc2C1 (stereo unspecified),inactive
9,O=C(CN(C1CCCCC1)C1CCCCC1)N1CCc2ccccc2C1,inactive
10,Cc1ccc([C@H]2C(C(=O)O)=CC[C@@H](c3cccc(Cl)c3)N2S(=O)(=O)c2ccc(C)cc2)cc1,inactive
11,COc1ccccc1-n1nnnc1SCC(=O)Nc1cc(C)on1,inactive
12,O=c1cc2oc3cc(O)c(O)cc3c(-c3ccccc3O)c-2cc1O,inactive
13,OC(CN1CCCCC1)CN1CCCCC1,inactive
14,CS(=O)(=O)N(CC(=O)N1CCN(Cc2ccccc2)CC1)c1ccc2c(c1)OCCO2,inactive
15,C[C@H](NC(=O)OCc1ccccc1)C(=O)NNC(=O)[C@H](C)NC(=O)OCc1ccccc1,inactive
16,CSCCC(CO)NC(=O)OCc1ccccc1 (stereo unspecified),inactive
17,O=C(Nc1nnc(C2CC2)o1)c1ccc(S(=O)(=O)N2CCCc3ccccc32)cc1,inactive
18,Cc1ccc(N2CC(NC(=O)N3CCN(C(=O)c4ccco4)CC3)CC2=O)cc1 (stereo unspecified),inactive
19,CSc1ccc(C2Nc3ccccc3-c3cc(C)nn32)cc1 (stereo unspecified),inactive
20,O=C(Nc1ccc2c(c1)OCO2)c1cccc(S(=O)(=O)N2CCCC2)c1,inactive
21,COc1ccc(S(=O)(=O)Nc2ccc3c(c2)OCO3)cc1C,inactive
22,O=S(=O)(Nc1ccc2c(c1)OCCO2)c1cnc[nH]1,inactive
23,O=C(CCc1ccc(S(=O)(=O)NCCc2ccccc2)cc1)Nc1ccc2c(c1)OCO2,inactive
